# Screening results from PubChem BioAssay.
# BCLXL inh = inhibitors of human Bcl-xL, primary screen, biochemical, fluorescence polarization, HTS | GST-Bcl-xL / FITC-Bim BH3 peptide fluorescence polarization | 0.7% of 320,000 active | AID 2129, 2009 | inhibition, % at 10.9 µM;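 active = inhibition above the mean of all tested compounds plus 3 SD, cutoff set per campaign, cut at about 30% in these data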;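 note: 0% = DMSO wells and 100% = unlabeled Bim-BH3 peptide competitor; inhibitors lower millipolarization by displacing the labeled peptide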
# Target sequence (Q07817 whole entry, looked up): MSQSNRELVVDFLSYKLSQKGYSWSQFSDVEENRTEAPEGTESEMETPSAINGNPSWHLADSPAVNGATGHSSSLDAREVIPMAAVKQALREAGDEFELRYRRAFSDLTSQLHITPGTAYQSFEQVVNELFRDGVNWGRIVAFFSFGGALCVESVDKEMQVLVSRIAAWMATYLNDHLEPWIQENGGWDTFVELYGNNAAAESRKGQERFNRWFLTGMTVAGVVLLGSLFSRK
# Mcl1 Noxa PPI = Mcl-1/Noxa binding inhibitors, primary screen, biochemical, TR-FRET, 1536-well. 1.5% of 220,000 active. inhibition, % at 21.7 µM. TR-FRET Mcl-1/Noxa peptide binding, 2 h. Induced myeloid leukemia cell differentiation protein Mcl-1 (Homo sapiens), Q07820;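 active = compounds that cut the protein-peptide binding signal by more than 50% relative to plate controls in a single-dose test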;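 note: His-tagged Mcl-1 with rhodamine Noxa BH3 peptide and terbium anti-His antibody; 0% = Mcl-1 plus Noxa peptide wells and 100% = peptide-only wells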
# Target sequence (Q07820 whole entry, looked up): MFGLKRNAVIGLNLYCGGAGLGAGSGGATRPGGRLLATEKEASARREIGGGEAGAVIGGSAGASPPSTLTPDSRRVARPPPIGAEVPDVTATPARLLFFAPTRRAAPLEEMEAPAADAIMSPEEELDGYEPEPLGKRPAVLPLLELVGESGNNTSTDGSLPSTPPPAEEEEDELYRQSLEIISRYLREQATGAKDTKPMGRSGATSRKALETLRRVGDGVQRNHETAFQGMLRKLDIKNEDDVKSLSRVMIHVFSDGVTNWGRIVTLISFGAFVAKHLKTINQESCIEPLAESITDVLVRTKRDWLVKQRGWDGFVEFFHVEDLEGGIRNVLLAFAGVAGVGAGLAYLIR
# Mcl-1 Bim block = inhibitors of Bim peptide binding to Mcl-1, primary screen, biochemical, bead-based flow cytometry, multiplex. 0.1% of 190,000 active. inhibition, % at 10 µM. Bim peptide-Mcl-1 binding. AID 1009, 2008; in the data active = inhibition above about 40%;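 note: 0% = no compound tracer wells and 100% = peptide blocker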
# Mcl1-Bid inh = Mcl-1/Bid binding inhibitors, primary screen, biochemical, TR-FRET, 1536-well; Induced myeloid leukemia cell differentiation protein Mcl-1 (Homo sapiens), Q07820; TR-FRET Mcl-1/Bid-Dy647 peptide binding; inhibition, % at 21.7 µM; 0.97% of 220,000 active; AID 1021, 2008;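 active = compounds that cut the binding signal by more than half at the single screening dose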;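 note: His-tagged Mcl-1 with europium anti-His antibody binding Bid BH3 peptide; 0% = Mcl-1 plus peptide wells and 100% = peptide-only wells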
# MCL1 BIM primary = inhibitors of MCL1 binding to BIM-BH3, primary screen, biochemical, fluorescence polarization. 0.68% of 320,000 active. GST-MCL1 / FITC-Bim-BH3 fluorescence polarization. Induced myeloid leukemia cell differentiation protein Mcl-1 (Homo sapiens), Q07820. inhibition, % at 10.9 µM. AID 2057, 2009;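 active = inhibition above the mean inhibition of all tested compounds plus 3 SD, set per campaign, cut at about 40% in these data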;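 note: 0% = DMSO wells and 100% = unlabeled Bim-BH3 peptide control; higher means more loss of mP so more displacement of Bim peptide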
# GLD-1 TGE inh = GLD-1/TGE RNA complex disruptors, primary screen, biochemical, fluorescence polarization. purified GLD-1 + fluorescein TGE RNA. AID 2280, 2010. 0.44% of 320,000 active. inhibition, % at 5.96 µM;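 active = percent inhibition above a per-plate cutoff, the plate mean of test compounds plus 3 SD, cut at about 30% in these data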;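 note: 0% = DMSO wells with GLD-1 and probe and 100% = wells lacking GLD-1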
# An asterisk follows results filed as active; / = not tested or not shown. Hits are enriched below; roughly 2.3% of the tested compounds scored in any of these assays.
SMILES,BCLXL inh,Mcl1 Noxa PPI,Mcl-1 Bim block,Mcl1-Bid inh,MCL1 BIM primary,GLD-1 TGE inh
Oc1ccc(-c2csc(-c3ccccc3)n2)cc1O,2.9,61.8*,0.0,-49.8,20.3,8.9
COC(=O)COc1ccc2c(c1)O/C(=C\c1ccco1)C2=O,75.5*,/,/,/,0.2,-3.9
CCOC(=O)/C(C#N)=C\c1ccc(O)c(OC)c1,0.5,22.4,2.0,-36.4,-1.6,-4.8
Cc1ccc(-c2n[nH]c(=S)n2C)cc1Cl,-11.2,53.3*,-1.0,-38.8,-17.9,3.4
CC(C)CCC(CCN1CCOCC1)c1ccc2c(c1)OCO2 (stereo not given),4.9,26.6,-6.0,6.7,5.7,-2.1
O=C(NCCN1CCN(C(=O)c2ccc([N+](=O)[O-])cc2)CC1)C(=O)NCc1ccccc1,1.0,/,/,/,3.8,0.6
O=C(CNC(=O)N1CC(=O)Nc2ccccc21)Nc1nccs1,5.1,/,/,/,6.7,1.2
Cc1nc(NC(=O)c2cccc(-c3cc4ccccc4oc3=O)c2)ccc1Br,0.4,-34.0,-4.0,57.8*,-2.4,7.9
O=C(CCCNC(=O)c1ccc(Cl)cc1)OCc1cccc(Br)c1,-14.9,/,/,/,-23.6,2.5
CCN1CCc2c(OCC(=O)N3N=C(c4cccs4)CC3c3ccc(F)cc3)cccc2C1=O (stereo not given),1.9,-19.1,-5.0,4.7,2.5,10.0
CCC(CC)C(=O)Nc1cccc(C(=O)Nc2ccc(S(N)(=O)=O)cc2)c1,1.4,-1.0,0.0,-39.0,0.0,1.8
COc1cc(NC(=S)NC(=O)c2ccco2)ccc1NC(=O)C(C)C,7.1,-0.8,-3.0,-13.8,4.5,-1.6
N#Cc1ccccc1Cn1c(-c2cscn2)nc2ccccc21,7.5,5.9,1.0,79.2*,7.7,5.1
CCOC(=O)c1c(C)oc2c1c(C=NCCC(=O)O)c(O)c1ccccc12,22.4,20.2,-1.0,-28.7,18.1,-1.9
Cc1ccc(CNc2nc3ccc(C)cc3n3cnnc23)cc1,-2.5,20.4,-3.0,9.7,-5.7,2.3
C=CCn1c(SCC(=O)O)nnc1-c1cccc(Cl)c1,3.1,70.3*,2.0,-42.3,-13.7,7.5
CCn1c(SCC(=O)Nc2nc3ccccc3s2)nc2c(c1=O)SC(C)C2 (stereo not given),1.3,9.8,-5.0,7.8,-1.8,-0.6
O=C(NCc1ccncc1)C(=O)NCC1OCCN1S(=O)(=O)c1ccc(F)cc1 (stereo not given),6.9,/,/,/,-6.6,1.1
CN(C(=O)c1ccc(C#N)cc1)c1nnc(-c2cnccn2)s1,-1.1,38.2,/,85.5*,1.4,-7.3
CCCNc1cc(=S)nc(N)[nH]1,10.6,5.0,/,-26.3,6.1,8.2
O=Cc1cn(-c2ccccc2)nc1-c1cc2cc(O)ccc2oc1=O,-34.9,37.6,-2.0,61.2*,-14.0,6.2
Cn1nnnc1SCC1=C(C(=O)O)N2C(=O)[C@@H](NC(=O)[C@H](O)c3ccccc3)[C@H]2SC1,8.6,51.2*,-4.0,-57.4,10.6,3.1
CN1C(=O)[C@@H]2C[C@@]3([C@@]45C[C@H]6C(=O)N(C)[C@@H](Cc7ccccc7)C(=O)N6[C@@H]4Nc4ccccc45)c4ccccc4N[C@H]3N2C(=O)[C@@H]1Cc1ccccc1,4.8,/,/,/,10.9,-1.8
CCN(Cc1nc(-c2cccc(C)c2)no1)C(=O)c1ccco1,5.5,/,/,/,0.0,4.0
CC(C)(Cc1ccccc1)/[N+]([O-])=C\c1ccccc1,2.2,/,/,/,-0.7,10.3
SMILES,BCLXL inh,Mcl1 Noxa PPI,Mcl-1 Bim block,Mcl1-Bid inh,MCL1 BIM primary,GLD-1 TGE inh
COc1ccc(Nc2nc(C)c3ccccc3n2)cc1,5.9,17.1,-2.0,101.9*,2.3,-2.6
Cc1cccc(OCCCC(=O)NCC(=O)Nc2cccc(C)c2C)c1,1.4,2.5,-4.0,-9.7,7.3,6.0
COc1cc(/C=N/N(C)c2ccccc2)cc(Cl)c1O,14.2,67.1*,-2.0,-22.7,4.7,12.1
Cc1ccccc1OCC(=O)Nc1ccc2c(c1)C(=O)c1ccccc1C2=O,6.6,67.4*,-1.0,7.7,9.5,3.9
C/C(=N\Nc1ccc(Cl)c(C(=O)O)c1)c1ccc[nH]1,20.6,25.2,/,-34.1,28.2,-1.9
COc1cc2c(cc1O)CC[n+]1cc3c(OC)c(OC)ccc3cc1-2,2.4,20.3,1.0,-24.6,4.9,-6.4
Cc1cccc(NC(=O)c2ccccc2Br)n1,4.1,9.0,-2.0,-31.5,-0.3,5.1
Cc1c(NC(=O)COC(=O)c2cc(-c3ccc(-c4ccccc4)cc3)nc3ccccc23)c(=O)n(-c2ccccc2)n1C,-2.6,21.0,-4.0,81.7*,-1.2,0.9
Cc1cc(=O)n2[nH]c(-c3ccc(F)cc3)cc2n1,-6.3,6.1,-4.0,-19.3,-5.9,0.4
CCCSC1=N/C(=C\c2ccc([N+](=O)[O-])o2)C(=O)S1,/,78.8*,1.0,6.4,/,/
CC(C)CCC(CCN1CCCC1)c1ccc2c(c1)OCO2 (stereo not given),3.3,75.1*,/,5.8,1.4,-3.7
Cc1cc(-c2nn(-c3ccccc3)cc2/C=C2\SC(N)=NC2=O)ccc1OC(C)C,-2.8,-2.7,94.0*,0.0,-5.5,-1.1
CCOC(=O)C1=C(O)/C(=C/c2cc(OC)c(O)c(OC)c2)SC1=Nc1ccc(OC)cc1,/,74.6*,-1.0,-3.7,/,/
CCCN1CC=C2C(C#N)=C(N)C(C#N)(C#N)C(c3cccc(OC)c3OC)C2C1 (stereo not given),128.8*,-38.9,-5.0,-53.6,139.9*,103.7*
O=S(=O)(c1ccc2ccccc2c1)N1CCOCC1,1.2,/,/,/,-2.3,1.0
O=C1N=c2ccccc2=C1c1sc(=S)n(-c2ccc(O)cc2)c1O,11.7,70.0*,/,21.0,8.0,3.2
NC(=O)c1c(N)sc2c1CCCCC2,11.6,-4.2,-5.0,-99.4,10.0,5.0
Cc1nc2cc(-c3ccsc3-n3c(C)ccc3C)[nH]n2c(=O)c1Cl,8.8,61.0*,1.0,-36.7,15.6,-20.7
C=CCc1ccc(OCCCCN2CCC(C)CC2)c(OC)c1,6.2,6.6,-10.0,39.3,-2.4,-4.5
O=C1/C(=C/C=C/c2ccco2)SC(=S)N1c1ccc(O)cc1,13.5,102.1*,/,37.6,28.5,-9.7
CN1CCN(c2ccc([N+](=O)[O-])cc2/C=N/NC(=O)c2ccc(F)cc2)CC1,/,74.6*,-1.0,0.3,/,/
O=[N+]([O-])c1cccc(-c2cn3nc(-c4ccccc4)c(-c4ccccc4)nc3n2)c1,-1.9,-6.9,/,-8.1,-3.4,1.3
CCOC(=O)c1sc2nc(C)nc(SC(C)C(=O)N(C)c3ccccc3)c2c1C (stereo not given),0.6,/,/,/,-6.1,1.3
O=C(Nc1ccc2[nH]c(=S)sc2c1)c1ccccc1,-5.7,43.4,-10.0,-30.7,0.4,-8.3
